NPC1 promoter act: NPC1 promoter activation | Huh7 NPC1 promoter luciferase reporter, 24 h | Potency, µM (top dose mostly 9.22 µM), for the others: at the top dose activation, usual class: activators | 2.4% of 320,000 active; also: % of control where 0% means no effect; nearly all actives have a fitted effect of over 60% in size
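Stable NPC1-promoter luciferase Huh7 line; cpd (DMSO) 24 h, 37 °C, 5% CO2; Amplite luciferase reagent 10 min RT; luminescence readout. qHTS format.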
SMN2 splice up: enhancers of SMN2 splice variant expression. 2.8% of 210,000 active. HEK293 SMN2-luciferase splicing reporter, luminescence, 30-36 h. Potency, µM (titrated, usually from 46.1 µM), for the others: at the top dose activity change, positive = activation, actives largely listed as activators; also: % of control where 0% means no effect; nearly all actives have a fitted effect of over 55% in size
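qHTS luciferase splicing reporter: luminescence rises when SMN2 exon 7 is included in transfected HEK293 cells. Compound exposure lasted 30-36 h at 37C, with 4.5 mM final sodium butyrate as control, followed by a ONE-Glo read.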
FLuc modulator: inhibits or activates purified firefly luciferase, miR-21 counter-screen. P08659. 6.9% of 360,000 active. purified FLuc, Km substrates, luminescence inhibition. AID 588342. Potency, µM (top dose mostly 57.5 µM), inactives show top-dose activity change, negative = inhibition, most hits filed as inhibitors;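 also: plate controls were vehicle for no effect and reference inhibitor for full effect; nearly all actives have a fitted effect of over 55% in size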
Target sequence (P08659 whole entry, looked up): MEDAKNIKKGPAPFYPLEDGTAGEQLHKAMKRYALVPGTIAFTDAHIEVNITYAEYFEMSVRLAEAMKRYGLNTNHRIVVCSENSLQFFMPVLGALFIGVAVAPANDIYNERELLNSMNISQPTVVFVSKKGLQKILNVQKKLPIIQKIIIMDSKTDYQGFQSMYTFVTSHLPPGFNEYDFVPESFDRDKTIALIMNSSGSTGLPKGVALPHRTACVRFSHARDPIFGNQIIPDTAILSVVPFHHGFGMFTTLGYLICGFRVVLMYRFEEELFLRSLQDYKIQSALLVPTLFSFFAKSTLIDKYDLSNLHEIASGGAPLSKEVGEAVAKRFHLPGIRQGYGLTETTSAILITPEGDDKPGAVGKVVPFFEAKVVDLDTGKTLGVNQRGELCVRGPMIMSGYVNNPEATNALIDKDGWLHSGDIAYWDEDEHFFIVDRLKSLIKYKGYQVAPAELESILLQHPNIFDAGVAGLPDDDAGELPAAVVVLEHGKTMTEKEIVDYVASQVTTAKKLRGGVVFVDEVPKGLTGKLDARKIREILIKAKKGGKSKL
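Biochemical qHTS of compounds, final roughly 60 µM downward over six points, against 10 nM purified firefly luciferase using Km concentrations of substrates (10 uM D-luciferin, 10 uM ATP) in Tris acetate pH 7.5 buffer; luminescence output.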
ELG1 genotox: genotoxicity induction in ELG1-luciferase HEK293T cells; AID 504466; Potency, µM (series often up to 46 µM), without a hit: at the top dose activity change, positive = activation, most hits filed as activators; 1.3% of 330,000 active; HEK293T ELG1-luciferase reporter, luminescence, 16 h; also: % of control where 0% means no effect; nearly all actives have a fitted effect of over 60% in size
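HEK293T cells expressing luciferase-tagged ELG1 were treated with compound or DMSO for 16 hr at 37°C. Luciferase activity was then read after 30 min with ONE-Glo at room temperature; rising signal flags genetic stress.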
Rab9 prom act: activators of Rab9 promoter | Huh7 Rab9 promoter-luciferase reporter, luminescence, 24 h | Potency, µM (highest dose often 9.22 µM), for the others: at the highest dose activation, negative = inhibition, usual class: activators | 2.8% of 320,000 active; also: % of control where 0% means no effect; nearly all actives have a fitted effect of over 60% in size
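Using Huh7 cells stably transfected with Rab9 promoter–luciferase, compounds were incubated 24 h at 37 °C, 5% CO2; luciferase luminescence was read 10 min after reagent addition.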
Active calls of the source: *; u = inconclusive; x = not tested or not shown; [ ] = remark or other dose. In the library only some 7.4% were active in any assay of this set; here they are far more common. Calls follow the shape of the dose curve; as a rule, active = well fitted curve in the direction sought with a large enough effect; inconclusive = small, poorly fitted or top-dose-only effect, or another doubt; inactive = no such curve, though single readings can be large; an effect the other way counts as inactive or inconclusive. Potency is read from the fitted curve at half-maximal effect.

SMILES	NPC1 promoter act	SMN2 splice up	FLuc modulator	ELG1 genotox	Rab9 prom act
COC(=O)c1cccc(NC(=S)NCc2ccc(Cl)cc2)c1	1%	17%	5%	-3%	-2%
Cc1cc(C(=O)COC(=O)c2n[nH]c3ccccc23)c(C)n1CC1CCCO1 (stereo not drawn)	0.35µM*	-34%	u	u	0.32µM*
Cc1ccc(Nc2nnc(SC(C)C(=O)Nc3c(C)n(C)n(-c4ccccc4)c3=O)s2)cc1 (stereo not drawn)	-1%	6%	11µM*	0%	0%
COc1ccc(S(=O)(=O)c2cn(C)c3cc(N4CCCCCC4)c(F)cc3c2=O)cc1	x	x	7%	x	x
CSc1nc(N)n2nc(-c3ccc(Cl)cc3)cc2n1	2µM*	x	0.67µM*	u	1.6µM*
O=C(CSc1ccccn1)c1ccc(F)cc1	u	23%	19µM*	u	u
CCN(CC)C(=O)C1CCCN(c2ncnc3c2cnn3-c2ccc(Cl)cc2)C1 (stereo not drawn)	-8%	x	17µM*	-10%	-5%
Cc1ccc(CSC2=Nc3ccccc3C3=NC(CC(=O)NCc4ccco4)C(=O)N23)cc1 (stereo not drawn)	9%	11µM*	u	6%	-4%
COc1ccc(-c2cc(=O)c3c(O)c(OC)c(OC)c(OC)c3o2)cc1OC	x	12%	x	x	x
Cc1ccc(OCCC(=O)OCC(=O)Nc2cc(S(=O)(=O)N(C)C)ccc2C)cc1	-5%	0%	11µM*	2%	-2%
CCCCOc1ccc(C2C(=O)N(C3CCCCC3)CC(=O)N2CCCC)cc1 (stereo not drawn)	x	x	4%	x	x
CCCc1ccc(OCc2ccc(C(=O)N3CCSCC3)o2)cc1	2.2µM*	x	21µM*	10µM*	2.2µM*
CC1CC(C)CN(C(=O)c2ccc3ccccc3c2)C1 (stereo not drawn)	1%	x	-4%	1%	18%
Cc1cc(=O)n2[nH]c(-c3cccnc3)nc2n1	-4%	-24%	17µM*	1%	1%
CCOc1ccc(NC(=O)c2csc3c2CCCC3)cc1	2.2µM*	11µM*	2.7µM*	u	3.5µM*
COc1ccccc1C1C(C(=O)c2cc3ccccc3o2)=C(O)C(=O)N1CCN1CCOCC1 (stereo not drawn)	-2%	4%	13µM*	-1%	16%
CCN(CCO)c1ccc(N=Nc2cc(C)[nH]n2)cc1	u	x	0.27µM*	u	u
Cc1ccc(NC(=O)C(=O)NC2CCCCC2)cc1	1.6µM*	5µM*	u	u	1.1µM*
N/C(=N\OC(=O)c1ccc(Cl)c(Cl)c1)c1cccnc1	13%	-3%	8.5µM*	11%	10%
Nc1cccc(OCc2nc(N)nc(N)c2-c2ccc(Cl)cc2)c1	x	-12%[9.22 µM]	x	x	x
Cc1ccc(C)c(S(=O)(=O)NC(C)C(=O)Nc2ccc(-c3nc4ccccc4s3)cc2)c1 (stereo not drawn)	3.5µM*	5%	7.6µM*	u	3.2µM*
COc1ccc(C2CC(=O)c3cnc(N4CCc5ccccc54)nc3C2)cc1OC (stereo not drawn)	0%	x	-1%	-3%	-3%
Cc1ccc(CC(=O)O/N=C(\N)c2ccccn2)cc1	4.5µM*	x	4.8µM*	u	u
O=C(Nc1ccc(Cl)cn1)c1ccc(Oc2ccccc2)cc1	1.3µM*	x	3.4µM*	u	2.2µM*
CC(C(=O)O)N1C(=O)/C(=C/C=C/c2ccco2)SC1=S (stereo not drawn)	8%	-9%	17µM*	0%	1%
SMILES	NPC1 promoter act	SMN2 splice up	FLuc modulator	ELG1 genotox	Rab9 prom act
COc1ccc(-c2cc(C(=O)c3c(N)n(C)c(=O)n(C)c3=O)c3ccccc3n2)cc1	u	x	0.38µM*	u	u
CN(C(=O)CSc1nc(-c2ccccc2)no1)c1ccc(F)cc1	x	x	-6%	x	x
C#CCCOC(=O)N1C2=NC(C(=O)OC)=C(C(=O)OC)[C@@H]3N(CC#CC)c4ccccc4[C@]23C[C@H]1C(=O)OC	x	-9%[9.22 µM]	x	x	x
O=C(N/N=C/c1c[nH]c2ccc(Br)cc12)c1ccc2c(c1)OCO2	-2%	23%	27µM*	-1%	-4%
COc1cccc(CNC(=O)Cn2ccc3cc(S(=O)(=O)N4CCC(C)CC4)ccc32)c1	0%	x	0%	-5%	-3%
COc1cc(/C=N/Nc2ccc(Cl)c(C(=O)O)c2)ccc1OC(=O)c1ccc(F)cc1	2.8µM*	x	u	u	u
O=C(C1CCC(=O)N(C2CC2)C1)N1CCC(Oc2ccccc2F)CC1 (stereo not drawn)	-5%	x	0%	-3%	4%
COc1ccc(C2CC(=O)N(C)c3ccccc3S2)cc1 (stereo not drawn)	0%	17%	24µM*	18µM*	9%
CCc1cccc(NC(=O)CSc2nc3ccsc3c(=O)n2CC)c1	x	-44%	-16%	x	x
COc1cc(OC)cc(-c2nnc(SCC(=O)Nc3cccc(C(=O)O)c3)s2)c1	4%	8%	15µM*	-3%	15%
Cc1cc(/C=C(\C#N)C(=O)N2CCOCC2)c(C)n1C1CCCC1	0.5µM*	x	1.1µM*	1.6µM*	0.32µM*
COc1ccc(S(=O)(=O)Nc2ccccc2OC)cc1NC(=O)c1cc2ccccc2oc1=O	4µM*	x	12µM*	u	4µM*
N#C/C(=C\c1cccc([N+](=O)[O-])c1)C(=O)Nc1cccnc1	0%	-5%	-5%	3%	-1%
O=[N+]([O-])c1ccc(-c2csc(N3CCCCCC3)n2)cc1	u	x	12µM*	14%	u
O=c1[nH]ncc(N/N=C/c2ccccc2)c1Cl	-1%	-2%	2%	u	-8%
CC1(C)Oc2cc3oc(=O)ccc3cc2C[C@@H]1O	x	x	x	9%	x
COc1cccc(NC(=O)CN(C)C(C)C(=O)NC(=O)NC2CCCCC2)c1 (stereo not drawn)	-1%	x	4%	0%	-2%
O=C(c1cc(COc2c(F)cccc2F)on1)N1CCCCCC1	u	x	u	u	2.8µM*
COc1cc(C#N)ccc1OC(=O)Cc1cc(OC)c(OC)c(OC)c1	-4%	x	-1%	1%	-4%
CC(=O)c1cccc(NC(=O)CSc2nnc(-c3ccncc3)o2)c1	-6%	x	-6%	1%	-2%
CN(C)c1ccc(C(=O)/C=C/c2ccccc2)cc1	4µM*	22µM*	1.2µM*	u	3.2µM*
O=C(COC(=O)CNC(=O)c1ccco1)Nc1ncc(Cl)cc1Cl	0%	x	-3%	-3%	-1%
Cc1cccc(OCC(=O)Nc2ccccc2C(=O)OCc2cc(=O)n3ccsc3n2)c1	x	x	-14%	x	x
N=C1SCC(=O)N1/N=C/c1ccccc1	0%	-33%	5.4µM*	-20%	1%
Fc1ccc(OCc2nnc(-c3ccccc3Br)o2)c(Cl)c1	u	x	9.5µM*	2.3µM*	2.5µM*
CCCSc1nc2c(cnn2-c2ccccc2)c(=O)n1N	4.5µM*	x	5.4µM*	u	0.79µM*
CCN(CC)c1ccc(C=Nc2cc(C)cc(C)c2)c(O)c1	1%	-6%	u	1%	8%
Cc1ccc(-c2nc(NCc3ccco3)n(C(=O)c3ccco3)n2)cc1	u	x	3%	u	3.5µM*

Compound activity as filed in PubChem.
